In PubChem BioAssay AID1619 (SRMLSC, 2009):
Hit rate of the full screen: of about 220,000 compounds, about 830 (0.38%) were called active.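 How the source made its calls: active means compound inhibiting the enzyme by more than half at any dose during confirmatory dose-response retesting; inconclusive means strong single-dose inhibitors picked by rank but not retested; inactive means the rest.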 The list is a sample of the results. Measured potencies and affinities stand elsewhere.

biological target: Leucine aminopeptidase (Plasmodium falciparum (isolate 3D7)) (UniProt Q8IL11); assay: P. falciparum M17LAP inhibitors, primary screen, biochemical, fluorogenic H-Leu-NHMec substrate, 1536-well (AID 1619); conditions: recombinant M17LAP, H-Leu-NHMec fluorogenic kinetic assay; at 30 µM; hits give high values;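 further: plate controls were full reaction with DMSO carrier for no effect and no enzyme background for full effect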
Sequence (Q8IL11 whole entry, looked up): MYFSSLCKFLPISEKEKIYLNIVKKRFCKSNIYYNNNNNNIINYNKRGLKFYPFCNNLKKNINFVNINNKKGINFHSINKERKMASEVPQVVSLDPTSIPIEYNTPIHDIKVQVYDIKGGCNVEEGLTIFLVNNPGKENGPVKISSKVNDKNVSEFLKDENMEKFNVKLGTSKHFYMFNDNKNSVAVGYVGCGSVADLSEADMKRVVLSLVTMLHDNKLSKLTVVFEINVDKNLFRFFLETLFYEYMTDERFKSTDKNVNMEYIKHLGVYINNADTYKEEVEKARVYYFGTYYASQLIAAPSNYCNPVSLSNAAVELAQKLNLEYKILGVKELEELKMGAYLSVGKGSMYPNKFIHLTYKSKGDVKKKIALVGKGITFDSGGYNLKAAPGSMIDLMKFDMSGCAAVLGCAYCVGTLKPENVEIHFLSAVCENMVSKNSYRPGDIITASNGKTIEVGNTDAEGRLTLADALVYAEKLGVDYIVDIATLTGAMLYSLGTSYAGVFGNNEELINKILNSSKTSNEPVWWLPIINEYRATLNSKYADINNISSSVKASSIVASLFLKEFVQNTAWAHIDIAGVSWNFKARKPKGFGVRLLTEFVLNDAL

inhibition, inactive:
N#Cc1ccc(C(=O)CSc2n[nH]c(=O)n2Cc2ccco2)cc1 -0.26%, COc1ccc(Cc2nnc(NS(=O)(=O)c3ccccc3)s2)cc1 52.4%, COc1ccc(Cc2nnc(NS(C)(=O)=O)s2)cc1 11.1%, O=C(O)COc1ccc(NC(=O)c2cccs2)cc1 16.1%, O=C(Nc1cccc(Oc2ccc(C(=O)O)c(C(=O)O)c2)c1)c1ccc(-c2ccccc2)cc1 38.5%, COc1ccc(NC(=O)c2cccs2)cc1 -8.71%, Cc1cccc(Oc2ccc(NC(=O)c3ccccc3C(=O)O)cc2)c1 2.06%, CC(=O)Nc1ccccc1N(CC(O)Cn1c2ccccc2c2ccccc21)S(=O)(=O)c1ccc(C)cc1 (configuration not stated) 11.1%, CC(=O)CSc1nnc(Cc2ccc3c(c2)OCO3)o1 -2.53%, Cc1ccc(NC(=O)CN2C(=O)N/C(=C/c3ccc(C)s3)C2=O)cc1 -4%, Cc1ccc(NC(=O)CN2C(=O)N/C(=C/c3ccc(C)o3)C2=O)cc1 71.1%, CCn1cc(C(=O)OCC(=O)N2C(C)CCCC2C)c(=O)c2ccc(C)nc21 (configuration not stated) 0.44%, CCCCSc1nc(O)c(C2OC(=O)c3c2ccc(OC)c3OC)c(=O)n1-c1ccccc1 (configuration not stated) 32%, CCCSc1nc(O)c(C2OC(=O)c3c2ccc(OC)c3OC)c(=O)n1-c1ccccc1 (configuration not stated) 31.4%, CCSc1nc(O)c(C2OC(=O)c3c2ccc(OC)c3OC)c(=O)n1CC (configuration not stated) 41.4%, CCCCSc1nc(O)c(C2OC(=O)c3c2ccc(OC)c3OC)c(=O)n1C (configuration not stated) 44.3%, CC1=CCC2C(=O)N(c3ccc(Br)cc3C)C(=O)C2C1 (configuration not stated) -2.62%, COc1cc(C(=O)O)cc(NC(=O)c2cccs2)c1OC 27%, CC(NS(=O)(=O)c1ccccc1)C(c1cccs1)N1CCOCC1 (configuration not stated) 3.6%, CCOc1ncccc1C(=O)OCC(=O)NCc1ccc2c(c1)OCO2 -8.27%, O=C(COC(=O)c1cccc(S(=O)(=O)N2CCOCC2)c1)Nc1ncc(C(F)(F)F)cc1Cl 4.29%, C/C(CC(=O)Nc1cc(C)ccn1)=N\NC(=O)c1cccc(C)c1 36.6%, C/C(CC(=O)Nc1cc(C)ccn1)=N\NC(=O)C(=O)Nc1cccc(C)c1 17.6%, CC(=O)CSc1ncnc2c1cnn2-c1ccccc1 -3.85%, c1ccc(CSc2ncnc3c2cnn3-c2ccccc2)cc1 6.75%, O=C(O)c1cccc(-n2cccc2/C=C2\NC(=O)N(Cc3ccc(F)cc3)C2=O)c1 14.1%, O=C1N/C(=C/c2cccn2-c2ccccc2)C(=O)N1Cc1ccccc1F 2.46%, COc1ccc(C(=O)OCC(=O)Nc2nc3c(F)c(F)c(F)cc3s2)cc1OC -4.12%, CCOc1ccccc1OCC(=O)Nc1nnc(COC)s1 -14%, COc1ccc(-c2cn(-c3cccc(C)c3)c(=O)[nH]2)cc1OC 12.5%, COc1cccc(-c2cc(=O)[nH][nH]2)c1 -0.06%, COc1ccc(-c2cc(=O)[nH]c(=O)[nH]2)cc1 6.04%, COc1ccc(-c2c[nH]c(=O)[nH]c2=O)cc1OC 7.18%, Cn1nc(-c2ccc(NCCO)c([N+](=O)[O-])c2)c2ccccc2c1=O -6.44%, Cc1nn(-c2ccccn2)c(N)c1N=O 13.8%, O=C(CN1C2=NCCCN2c2ccccc21)c1cccs1 -10.1%, CCN1C(=O)/C(=C/c2cccs2)SC1=Nc1ccc(OC)cc1 -1.72%, COc1ccc(OCC(=O)Nc2cccc(C(=O)Nc3ccccc3C(=O)O)c2)cc1 37%, CC(C)c1ccc(OCC(=O)Nc2cccc(C(=O)Nc3ccccc3C(=O)O)c2)cc1 5.28%, Cc1cc2nc(SC(C)C(=O)O)[nH]c2cc1C (configuration not stated) 19.5%, CC(Sc1nc2ccccc2[nH]1)C(=O)O (configuration not stated) 4.99%, COc1ccc(-n2nc(N)c3c(=O)oc(N(C)C)nc32)cc1 3.39%, NC(=O)CN(c1ccccc1)C1SC(=O)N(Cc2ccccc2)C1=O (configuration not stated) -3.19%, COC(=O)c1cccc(CN2C(=O)SC(Nc3ccccc3)C2=O)c1 (configuration not stated) 2.34%, Cc1ccc(N(CC(N)=O)C2SC(=O)N(Cc3ccccc3)C2=O)cc1 (configuration not stated) 8.98%, Cc1ccc(NC2SC(=O)N(Cc3cccc(C(=O)O)c3)C2=O)c(C)c1 (configuration not stated) -1%, O=C(O)CN1C(=O)SC(Nc2ccccc2)C1=O (configuration not stated) 15.1%, COC(=O)c1cccc(CN2C(=O)SC(Nc3ccc(C)cc3)C2=O)c1 (configuration not stated) 2.69%, O=C1Nc2ccccc2S/C1=C/c1cccs1 4.97%, CCCCCCOc1cccc(N)c1 -6.2%, COc1ccc(S(=O)(=O)N(CC(=O)N/N=C/c2cccs2)c2cc(C)cc(C)c2)cc1OC -9.62%, Cc1ccc(O)c(CNn2cnnc2)c1 -3.08%, C/C(=N\O)c1oc2ccc3c(C)cc(=O)oc3c2c1C 2.81%, COc1nc(N(CC(N)=O)S(=O)(=O)c2ccccc2)nc(C)c1Cl -8.61%, Cc1ccc(-n2nnnc2CN2CCCCC2)cc1 -0.54%, COC(=O)c1scc(C)c1N/N=C(\C)c1cc(F)c(Cl)cc1F -1.99%, Cn1ncc(Cl)c1C(=O)N/N=C/c1cc2c(cc1[N+](=O)[O-])OCO2 10.6%, CCCc1ncc(C(O)c2ccc(OC)cc2)n1C (configuration not stated) -6.37%, Cc1ccc(NC(=O)CN(C)C(=O)CSc2nc(C)cs2)cc1 -4.97%, Cc1ccc(NC(=O)CN(C)C(=O)CSc2nc3ccccc3o2)cc1 3.63%, Cc1ccc(CNC(=O)CSc2n[nH]c(N)n2)cc1 16.9%, Cc1ccc(Oc2ccc(NC(=O)CSc3n[nH]c(N)n3)cc2)cc1 -7.16%
